Measurements from PubChem BioAssay (NCI).
Compounds without any hit were thinned out: in the full panel of roughly 79,000, 15% have a hit. Active and inactive are the calls of the source. No stated cut-off is given here; in the data, active means growth inhibition above about 70%; inactive means the rest.

Test: NCI Yeast Anticancer Drug Screen. Data for the rad52 strain (AID 147);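 further: 0% = growth of vehicle-treated control cultures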
Details: S. cerevisiae rad52 mutant growth inhibition; at 1.2 µM; stronger effect = higher value
Summary of the method: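 Compounds are applied to a genetically defined yeast strain lacking normal DNA damage repair, and inhibition of growth is expressed relative to cultures given vehicle only.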

| Compound | growth inhibition |
| --- | --- |
| CCC/C(Cl)=N\OC(=O)Nc1cccc(C(F)(F)F)c1 | 9% (inactive) |
| [O-][n+]1c2ccc(O)cc2nc2ccc(Cl)cc21 | 5% (inactive) |
| Clc1ccccc1C1OC1c1ccccc1Cl (stereo not drawn) | -29% (inactive) |
| c1ccc2c(c1)c1ncccc1c1nccnc21 | 2% (inactive) |
| CC(=O)Nc1ccc2c(c1)C(=Nc1ccc(C(=O)O)cc1)c1ccccc1-2 | -4% (inactive) |
| COc1ccc(OC)c2cc3ccccc3cc12 | 11% (inactive) |
| COc1cc(C2c3cc4c(cc3OC(NNc3ccccc3)C2C)OCO4)cc(OC)c1OC (stereo not drawn) | 36% (inactive) |
| O=C1c2cc([N+](=O)[O-])ccc2-c2cccc(F)c21 | 14% (inactive) |
| CCCCCCCCCCCC(=O)N(C)C | -12% (inactive) |
| CCCCCCCCCCCC1=C(O)C(=O)C=C(O)C1=O | -7% (inactive) |
| Cc1ccc(CSC(N)=Nc2ccccc2)cc1C | 20% (inactive) |
| CCCCCCCCCCC1CCC(=O)O1 (stereo not drawn) | -2% (inactive) |
| O=[N+]([O-])c1cc(CCl)ccc1CCl | 6% (inactive) |
| Nc1ccc2c(c1)C(=O)c1cccc(N)c1C2=O | 6% (inactive) |
| CCCCCCCCCCNC(=O)OCC | 0% (inactive) |
| CC1=C(C)Cc2c(O)ccc(O)c2C1 | 1% (inactive) |
| COc1ccc2c(c1)C(=O)c1ccccc1C2 | 3% (inactive) |
| CCC(=O)OCCn1c2nc(=O)[nH]c(=O)c-2nc2cc(C)c(C)cc21 | -10% (inactive) |
| O=C(OCCN1CCCCCC1)C(c1ccsc1)C1CCCCC1 (stereo not drawn) | 15% (inactive) |
| Oc1c(Br)cc(Br)cc1C1CCCCC1 | -13% (inactive) |

| Compound | growth inhibition |
| --- | --- |
| CC1(C)[C@@H]2CC[C@]1(C)[C@H](OC(=O)CSC#N)C2 | 0% (inactive) |
| S=C(N/N=C(/c1ccccc1)c1ccccn1)N1CCCCCC1 | 42% (inactive) |
| Cc1ccc2[nH]c3c(C)c4cc[n+](C)cc4c(C)c3c2c1 | 25% (inactive) |
| CNC(=O)OCc1c(COC(=O)NC)c(-c2ccc(-c3ccccc3)cc2)n(C)c1C | -36% (inactive) |
| COc1ccccc1/C=C1\Sc2scc(-c3cccc([N+](=O)[O-])c3)[n+]2C1=O | 31% (inactive) |
| O=[N+]([O-])c1ccc2c(c1)C(N1CCN(CCO)CC1)Cc1ccc(F)cc1S2 (stereo not drawn) | -2% (inactive) |
| Cc1ccc(CCC2=CCCc3c2ccc2ccccc32)cc1 | -1% (inactive) |
| O=[N+]([O-])c1cccc2nccc(NCCCO)c12 | 18% (inactive) |
| Cc1ccc(-n2cc(-c3ccc(Cl)cc3)c(C#N)c2N)cc1 | 0% (inactive) |
| Cc1ccc(S/N=C\c2ccccc2O)cc1 | 1% (inactive) |
| O=C(O)C1OC1(c1cccc(Cl)c1)c1ccccc1Cl (stereo not drawn) | -9% (inactive) |
| NC(=S)N/N=C\c1nccc2ccccc12 | -10% (inactive) |
| Clc1cccc(C(Nc2nncs2)Nc2nncs2)c1Cl | -1% (inactive) |
| O=C(OCC=C1CCCC1)c1cc([N+](=O)[O-])cc([N+](=O)[O-])c1 | -1% (inactive) |
| O=C(Nc1ccccc1)C(=O)C(C(=O)c1ccccc1)C(c1ccccc1)c1ccccc1 (stereo not drawn) | 8% (inactive) |
| N#CN1C2CCC1CC(=O)C2 | -12% (inactive) |
| COc1ccccc1C(=O)OCC1CCCN2CCCCC12 (stereo not drawn) | 22% (inactive) |
| CCNc1nnc(CSc2nc(-c3ccccc3)c(-c3ccccc3)[nH]2)s1 | -6% (inactive) |
| O=C1c2ccccc2-c2n[nH]c3cccc1c23 | -28% (inactive) |

Same assay, conditions: S. cerevisiae rad52 mutant growth inhibition; at 3.7 µM; stronger effect = higher value

| Compound | growth inhibition |
| --- | --- |
| CCC/C(Cl)=N\OC(=O)Nc1cccc(C(F)(F)F)c1 | 10% (inactive) |
| [O-][n+]1c2ccc(O)cc2nc2ccc(Cl)cc21 | 19% (inactive) |
| Clc1ccccc1C1OC1c1ccccc1Cl (stereo not drawn) | -38% (inactive) |
| c1ccc2c(c1)c1ncccc1c1nccnc21 | 8% (inactive) |
| CC(=O)Nc1ccc2c(c1)C(=Nc1ccc(C(=O)O)cc1)c1ccccc1-2 | -2% (inactive) |
| COc1ccc(OC)c2cc3ccccc3cc12 | -9% (inactive) |
| COc1cc(C2c3cc4c(cc3OC(NNc3ccccc3)C2C)OCO4)cc(OC)c1OC (stereo not drawn) | 44% (inactive) |
| O=C1c2cc([N+](=O)[O-])ccc2-c2cccc(F)c21 | 31% (inactive) |
| CCCCCCCCCCCC(=O)N(C)C | -6% (inactive) |
| CCCCCCCCCCCC1=C(O)C(=O)C=C(O)C1=O | -2% (inactive) |
| Cc1ccc(CSC(N)=Nc2ccccc2)cc1C | 21% (inactive) |
| CCCCCCCCCCC1CCC(=O)O1 (stereo not drawn) | -2% (inactive) |
| O=[N+]([O-])c1cc(CCl)ccc1CCl | 11% (inactive) |
| Nc1ccc2c(c1)C(=O)c1cccc(N)c1C2=O | 38% (inactive) |
| CCCCCCCCCCNC(=O)OCC | 1% (inactive) |
| CC1=C(C)Cc2c(O)ccc(O)c2C1 | 12% (inactive) |
| COc1ccc2c(c1)C(=O)c1ccccc1C2 | 9% (inactive) |
| CCC(=O)OCCn1c2nc(=O)[nH]c(=O)c-2nc2cc(C)c(C)cc21 | -12% (inactive) |
| O=C(OCCN1CCCCCC1)C(c1ccsc1)C1CCCCC1 (stereo not drawn) | 14% (inactive) |
| Oc1c(Br)cc(Br)cc1C1CCCCC1 | -10% (inactive) |

| Compound | growth inhibition |
| --- | --- |
| CC1(C)[C@@H]2CC[C@]1(C)[C@H](OC(=O)CSC#N)C2 | 3% (inactive) |
| S=C(N/N=C(/c1ccccc1)c1ccccn1)N1CCCCCC1 | 52% (inactive) |
| Cc1ccc2[nH]c3c(C)c4cc[n+](C)cc4c(C)c3c2c1 | 14% (inactive) |
| CNC(=O)OCc1c(COC(=O)NC)c(-c2ccc(-c3ccccc3)cc2)n(C)c1C | -41% (inactive) |
| COc1ccccc1/C=C1\Sc2scc(-c3cccc([N+](=O)[O-])c3)[n+]2C1=O | 80% (active) |
| O=[N+]([O-])c1ccc2c(c1)C(N1CCN(CCO)CC1)Cc1ccc(F)cc1S2 (stereo not drawn) | -2% (inactive) |
| Cc1ccc(CCC2=CCCc3c2ccc2ccccc32)cc1 | -3% (inactive) |
| O=[N+]([O-])c1cccc2nccc(NCCCO)c12 | 2% (inactive) |
| Cc1ccc(-n2cc(-c3ccc(Cl)cc3)c(C#N)c2N)cc1 | 1% (inactive) |
| Cc1ccc(S/N=C\c2ccccc2O)cc1 | -6% (inactive) |
| O=C(O)C1OC1(c1cccc(Cl)c1)c1ccccc1Cl (stereo not drawn) | -8% (inactive) |
| NC(=S)N/N=C\c1nccc2ccccc12 | -3% (inactive) |
| Clc1cccc(C(Nc2nncs2)Nc2nncs2)c1Cl | 2% (inactive) |
| O=C(OCC=C1CCCC1)c1cc([N+](=O)[O-])cc([N+](=O)[O-])c1 | 2% (inactive) |
| O=C(Nc1ccccc1)C(=O)C(C(=O)c1ccccc1)C(c1ccccc1)c1ccccc1 (stereo not drawn) | 10% (inactive) |
| N#CN1C2CCC1CC(=O)C2 | -32% (inactive) |
| COc1ccccc1C(=O)OCC1CCCN2CCCCC12 (stereo not drawn) | 8% (inactive) |
| CCNc1nnc(CSc2nc(-c3ccccc3)c(-c3ccccc3)[nH]2)s1 | 14% (inactive) |
| O=C1c2ccccc2-c2n[nH]c3cccc1c23 | 10% (inactive) |
